Laboratory results as given in PubChem BioAssay (NCI).
This is part of a sample that, as a whole, favours compounds with a hit. Of some 83,000 tested, about 20% had one in any assay.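 Assay: single dose, 48 h. Readout: percent growth (0 = no net growth; negative = cell death). Active: <10.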 Calls of active or inactive are those of the source.

What was measured:
Assay in all cases: NCI-60 one-dose screen, 48 h (100 = growth as untreated, 0 = no growth, -100 = all killed)
Details in all cases: 10 µM unless noted
[1] = test system: NCI-H23 lung
[2] = test system: NCI-H322M lung
[3] = test system: HOP-62 NSCLC
[4] = test system: NCI-H460 lung
[5] = test system: HOP-92 NSCLC
[6] = test system: NCI-H522 lung
[7] = test system: A549/ATCC NSCLC
[8] = test system: 786-0 renal
[9] = test system: COLO 205 colon
[10] = test system: DU-145 prostate

Measured: growth

Cn1cc([C@@H]2Nc3ccc4[nH]ncc4c3[C@H]3[C@H]4CCC(C4)[C@H]32)c(C(F)(F)F)n1
inactive: [1] 90.6% | [2] 89.5% | [3] 53% | [4] 27.9% | [5] 64.1% | [7] 41.1% | [8] 59.1% | [9] 52.7% | [10] 72.9%
active: [6] 2.48%

COC(=O)/C(=C\c1c(-c2ccccc2)[nH]c2ccccc12)S(C)(=O)=O
active: [10] -5.09%
inactive: [1] 33.9% | [2] 63.8% | [3] 38.2% | [4] 12.5% | [5] 65.4% | [6] 47.1% | [7] 38.6% | [8] 38.1% | [9] 24.3%

O=C(Nc1ccc(I)cc1F)c1cc(F)ccc1O
inactive: [9] 25.1% | [10] 15.1%
active: [1] -2.66% | [2] 4.87% | [3] -16.6% | [4] 1.95% | [5] -9.55% | [6] -15.8% | [7] 6.45% | [8] -0.577%

COc1ccc(N(C)c2nc(N)nc3sc4c(c23)CCCC4)cc1
active: [4] 3.58% | [6] -13.7% | [9] -60.3% | [10] 0.729%
inactive: [1] 19.3% | [2] 52.6% | [3] 28.3% | [5] 36.5% | [7] 15.4% | [8] 26.4%

Cc1nc2ccccc2c(/C=C/c2ccc(F)cc2)c1C(N)=O
inactive: [1] 101% | [2] 110% | [3] 95.2% | [4] 108% | [5] 105% | [6] 94.3% | [7] 97.7% | [8] 99.8% | [9] 114% | [10] 105%

CN1CCN(Cc2ccc(C(=O)Nc3cncc(C#Cc4cnc5cccnn45)c3)cc2C(F)(F)F)CC1
inactive: [1] 47.5% | [2] 54.4% | [3] 70.9% | [4] 49.2% | [5] 34.4% | [6] 40.2% | [7] 58.5% | [8] 57.2% | [9] 39.3% | [10] 36.1%

COc1ccc(C2c3ccc4ccccc4c3Oc3ncn(CCCn4ccnc4)c(=N)c32)cc1OC (stereo not given)
inactive: [1] 60.6% | [2] 49.8% | [3] 73.4% | [4] 55.8% | [5] 24.3% | [6] 72.6% | [7] 55.3% | [8] 68.4% | [9] 53.4% | [10] 79%

CCCCC(O)(c1ccc(Cl)cc1)C(CN1CCOCC1)c1ccc(Cl)cc1 (stereo not given)
active: [5] -3.36%
inactive: [1] 31.2% | [2] 70.8% | [3] 60.1% | [4] 19.4% | [6] 19.8% | [7] 29.6% | [8] 53.8% | [9] 100% | [10] 58.2%

COc1cc(NC(=O)CCSc2nc3ccccc3c(=O)n2Cc2ccccc2)cc(OC)c1OC
inactive: [1] 89.7% | [2] 75.8% | [3] 92.8% | [4] 94.6% | [5] 54.5% | [7] 72.7% | [8] 83.4% | [9] 118% | [10] 97.5%
active: [6] 4.12%

Clc1ccc(Nc2scc3[n+]2CCC3)cc1
inactive: [1] 92.7% | [2] 101% | [3] 99.8% | [4] 102% | [5] 81% | [6] 93.5% | [7] 92.4% | [8] 94.9% | [9] 120% | [10] 101%

O=C(c1ccccc1)N(C(=S)NCCc1ccc(Cl)cc1)c1ccc(Cl)cc1
inactive: [1] 74.7% | [2] 75.9% | [3] 91.3% | [4] 80.1% | [5] 76.3% | [6] 92.1% | [7] 82.4% | [8] 57.2% | [9] 61.6% | [10] 29.3%

COc1ccc(/C=C/C(=O)c2c(C)nc3ccccc3c2/C=C/c2ccccc2)c(OC)c1
inactive: [1] 73.4% | [2] 89.3% | [3] 108% | [4] 80.3% | [5] 66.8% | [6] 70.5% | [7] 78.5% | [8] 94.1% | [9] 94.7% | [10] 90.4%

CCOC(=O)c1cc2c(n1Cc1cc(OC)cc(OC)c1)-c1oncc1CCC2
active: [4] 6.91% | [6] -19.1% | [9] -54.8%
inactive: [1] 23.7% | [2] 28% | [3] 50.4% | [5] 57.5% | [7] 26.6% | [8] 41.9% | [10] 15.6%

CC(C)Cn1c2c(c(=S)[nH]c1=O)CCC2
inactive: [1] 104% | [2] 103% | [3] 102% | [4] 105% | [5] 113% | [6] 96.1% | [7] 103% | [8] 104% | [9] 117% | [10] 111%

CCOC(=O)C1=C(C)N=c2s/c(=C\c3ccccc3O)c(=O)n2C1c1ccc(OC)c2ccccc12 (stereo not given)
inactive: [1] 82.3% | [2] 10.5% | [3] 29.2% | [8] 36% | [10] 43.5%
active: [4] -41.8% | [5] 4.78% | [6] -36.2% | [7] -21.1% | [9] -90%

O=C1/C(=C\c2ccc[nH]2)c2ccccc2N1c1ccccc1
inactive: [1] 87.9% | [2] 91.7% | [3] 106% | [4] 95.8% | [5] 96% | [6] 75.5% | [7] 96% | [8] 98.1% | [9] 108% | [10] 112%

CC(C)c1ccc(S(=O)(=O)NC(=O)NC2CCCC2)cc1
inactive: [1] 101% | [2] 98% | [3] 100% | [4] 104% | [5] 107% | [6] 97.2% | [7] 87.7% | [8] 103% | [9] 108% | [10] 107%

CCCC(c1nnnn1C1CCCCC1)N1CCN(C(=O)c2ccco2)CC1 (stereo not given)
inactive: [1] 71% | [2] 97.5% | [3] 79.2% | [4] 40.6% | [5] 47.6% | [6] 62.5% | [7] 55.2% | [8] 74.9% | [9] 73.4% | [10] 69.7%

CN1C(=O)N(C)C2C1NN=c1s/c(=C\c3c[nH]c4ccccc34)c(=O)n12 (stereo not given)
inactive: [1] 38.7% | [2] 50.4% | [3] 49.2% | [5] 114% | [6] 11.5% | [7] 24.3% | [8] 23.4%
active: [4] 1.56% | [9] -53.4% | [10] 5.09%

CCOC(=O)C1=CN(C)C=C(C(=O)OCC)C1c1cc(Br)c(OCC)c(OC)c1
active: [5] 2.87% | [9] -59.7%
inactive: [1] 65.9% | [2] 98.6% | [3] 55.6% | [4] 34.5% | [6] 52.2% | [7] 66.1% | [8] 59.9% | [10] 84%

Brc1ccc(Oc2ccc(Nc3ncnc4onc(-c5ccccc5)c34)cc2)cc1
inactive: [1] 94.3% | [2] 110% | [3] 99.8% | [4] 103% | [5] 110% | [6] 97.8% | [7] 95.5% | [8] 98.5% | [9] 112% | [10] 102%

COc1cc(/C=C2\Oc3cc(OCCCN4CCCC4)ccc3C2=O)cc(OC)c1
inactive: [1] 69.9% | [2] 77.1% | [3] 91.5% | [5] 67.6% | [6] 76.7% | [7] 33.2% | [8] 73.6% | [9] 71% | [10] 33.6%
active: [4] -71.1%

CCN(CC)c1cc(C)c2cc(NC(=O)c3cccc(OC)c3)ccc2n1
inactive: [1] 85% | [2] 109% | [3] 107% | [4] 57.1% | [5] 29.1% | [6] 93.4% | [7] 80% | [8] 70% | [9] 89.7% | [10] 92.9%

CCOc1cc(Cl)c(C(C)NC(=O)c2cccc(OC)c2)cc1OCC (stereo not given)
active: [1] 4.89% | [3] -11.2% | [5] -46.3% | [6] -76.1% | [8] -74.9% | [9] -84.8% | [10] -21.7%
inactive: [2] 127% | [4] 13.6% | [7] 17.3%

CCN(CC)CCCNc1ccnc2cc3ccccc3cc12
active: [3] -9.44%
inactive: [1] 83.3% | [2] 76% | [4] 45.5% | [5] 55.6% | [6] 51.8% | [7] 46.6% | [8] 66.8% | [9] 74.8% | [10] 73.8%

O=C(Nc1ccc(F)c(Cl)c1)Nc1ccc(Cl)c(Cl)c1
inactive: [1] 86.1% | [2] 102% | [3] 74.2% | [4] 76.9% | [5] 65.1% | [6] 66.4% | [7] 71.8% | [8] 87.2% | [9] 89% | [10] 88.4%

COc1c(B(O)O)cccc1-c1nc2ccc3n[nH]c(F)c3c2c2c1CCCC2
inactive: [1] 92.9% | [2] 92.6% | [3] 66.3% | [4] 47.2% | [5] 78.6% | [6] 59.4% | [7] 66% | [8] 69.5% | [9] 93.2% | [10] 77.7%
